According to PubChem BioAssay (EPA / NIEHS):
Several values for one entry are separate records, joined by “and”; a condition that tells them apart may be missing. Equal values may be shown once. Where a structure was tested more than once in an assay, its records may differ in their call. Activity calls are given as the source filed them. Rule for the calls: active = hit-call score of the fitted dose curve at least 0.9, where 1 is the maximum; inactive = score below 0.9.

test: ATG_DR4_LXR_CIS: Attagene CIS-FACTORIAL HepG2 Assay for human Liver X Receptor (LXR), DR4 submotif (AID 2282929); settings: HepG2 Attagene DR4 cis-reporter, mRNA transcription; actives raise or lower the signal
Experimental: ATG_CIS is a cell-based, multiplexed-readout assay that uses HepG2, a human liver cell line, with measurements taken at 24 hours after chemical dosing in a 24-well plate.ATG_DR4_LXR_CIS is one of 52 assay component(s) measured or calculated from the ATG_CIS assay. It is designed to make measurements of mRNA induction, a form of inducible reporter, as detected with fluorescence intensity signals by Reverse transcription polymerase chain reaction (RT-PCR) and Capillary electrophoresis technology.Data from the assay component ATG_DR4_LXR_CIS was analyzed into 1 assay endpoint. This assay endpoint, ATG_DR4_LXR_CIS, was analyzed with bidirectional fitting relative to DMSO as the negative control and baseline of activity. Using a type of inducible reporter, measures of mRNA for gain or loss-of-signal activity can be used to understand the reporter gene at the transcription factor-level as they relate to the gene NR1H2 and NR1H3. Furthermore, this assay endpoint can be referred to as a primary readout, because this assay has produced multiple assay endpoints where this one serves a reporter gene function. To generalize the intended target to other relatable targets, this assay endpoint is annotated to the nuclear receptor intended target family, where the subfamily is non-steroidal.
Human liver HepG2 cells are transiently transfected with multiple reporter transcription units (MRTUs) in 6-well plates using FuGene 6 reagent (Roche; 3 ml FuGene/1 mg DNA). The MRTU constructs are regulated by a cis-regulating element (promoter). […] A major difference between the CIS and TRANS system is that in CIS activities of endogenous TFs are measured, whereas the TRANS assay evaluates changes in activities of exogenous, chimeric NR-Gal4 proteins. […] At the end of 24 hour incubation, total RNA was isolated using TriZol reagent (Invitrogen). The isolated RNA is then reverse-transcribed using oligo(dT) primer and Mo-MLV reverse transcriptase (Invitrogen) with DNAse I (Ambion) treatment for 30 min. The one-tenth of the produced cDNA was amplified by PCR using Taq DNA polymerase (Invitrogen) and two reporter sequence-specific primers. The PCR products were fluorescently labeled by primer extension with 6-arboxyfluorescein (6-FAM) 5'-labeled reporter sequence-specific primer (2 min at 95 C, 20 s at 68 C and 10 min at 72 C) and these products were digested with 5U of HpaI (New England Biolabs) for 2h at 37 C. The fragments were purified using Qiaquick PCR columns (Qiagen), analyzed on an ABI 3130xL genetic analyzer (Applied Biosystems) with peak positions identified by using a set of X-rhodamine (ROX)-labeled MapMarker1000 molecular weight standards (BioVentures). The raw capillary electrophoresis data was processed using Attagraph software (Attagene).

| SMILES | AC50 | outcome |
| --- | --- | --- |
| O=C1CCC(C2CCCCC2)CC1 | 164 µM (active) and 171 µM (active) and 160 µM (active) | inactive |
| CCCC(=O)OCCC(C)C |  | inactive |
| O=C(O)Cc1cc(I)c(Oc2ccc(O)c(I)c2)c(I)c1 |  | inactive |
| O=C1c2ccccc2C(=O)N1CCc1noc(-c2ccc(CN3CCCCCC3)s2)n1 | 84.5 µM (active) |  |
| CCCCCCCC[Si](OCC)(OCC)OCC | 126 µM (active) [middle of 4 runs] |  |
| CC1=CC(=O)/C(=C(/C)O)C(=O)O1 |  | inactive |
| O=C=NCCCCCCN=C=O |  | inactive |
| O=C1O[C@H]([C@@H](O)CO)C(O)=C1O |  | inactive |
| COc1cc(C(=O)NC2CCN(C)CC2)ccc1Nc1ncc2c(n1)N(C1CCCC1)CC(F)(F)C(=O)N2C | 5.99 µM (active) |  |
| CCCOC(=O)c1cc(O)c(O)c(O)c1 |  | inactive |
| CC(=O)N1CCN(c2ccc(OC[C@H]3CO[C@](Cn4ccnc4)(c4ccc(Cl)cc4Cl)O3)cc2)CC1 | 43.9 µM (active) |  |
| Cc1cn([C@H]2C[C@H](N=[N+]=[N-])[C@@H](CO)O2)c(=O)[nH]c1=O |  | inactive |
| COc1cccc([C@H](O)C2CCN(CCc3ccc(F)cc3)CC2)c1OC | 100 µM (active) |  |
| CCN(Cc1cccnc1)C(=O)c1cccc(Cl)c1[C@]1(C)C(=O)N(Cc2ccc(OC)cc2OC)c2ccc(Cl)cc21 | 7.45 µM (active) |  |
| Cc1cc2c(cc1C(F)(F)F)N(C(=O)Nc1ccc(Oc3cccnc3C)nc1)CC2 |  | inactive |
| CC[C@@H]1C[C@H](N(Cc2cc(C(F)(F)F)cc(C(F)(F)F)c2)C(C)=O)c2cc(C(F)(F)F)ccc2N1C(=O)OC(C)C |  | inactive |
| O=C(O)c1ccccc1C(=O)OCc1ccccc1 |  | inactive |
| O=c1c(-c2ccc(O)cc2)coc2cc(O)cc(O)c12 | 7.13 µM (active) and 4.78 µM (active) | inactive |
| O=C(Nc1ccc(Cl)cc1)Nc1ccc(Cl)c(Cl)c1 | 10.5 µM (active) |  |

| SMILES | AC50 | outcome |
| --- | --- | --- |
| NC(=O)c1nc(-c2cccc(-c3cc(F)ccc3OCC(F)(F)C(F)(F)F)c2)n[nH]1 | 44.4 µM (active) |  |
| CO[C@H]1/C=C/O[C@@]2(C)Oc3c(C)c(O)c4c(O)c(c(/C=N/N5CCN(C)CC5)c(O)c4c3C2=O)NC(=O)/C(C)=C\C=C\[C@H](C)[C@H](O)[C@@H](C)[C@@H](O)[C@@H](C)[C@H](OC(C)=O)[C@@H]1C |  | inactive |
| CC(O)CC(C)(C)O (stereo not given) |  | inactive |
| CCOC(=O)O[C@H](C)OC(=O)c1ccc2c(c1)cc(C(=O)NC1CCN(C(C)C)CC1)n2Cc1cc(-c2ccc(Cl)s2)on1 |  | inactive |
| CCCCCCCCCCCO |  | inactive |
| c1ccc(C[n+]2cccc3ccccc32)cc1 |  | inactive |
| COCC(C)OCC(C)OCC(C)O (stereo not given) |  | inactive |
| CCO[Si](CCCNC(N)=O)(OCC)OCC |  | inactive |
| Oc1ccccc1 |  | inactive |
| Cc1oc2c(NC(=O)c3c(Cl)cccc3Cl)cccc2c1C(C)(C)O |  | inactive |
| CN(C)C(=O)C1(N2CCCCC2)CCN(CC[C@@]2(c3ccc(Cl)c(Cl)c3)CN(C(=O)c3ccccc3)CCO2)CC1 |  | inactive |
| CC/C(=C(/CC)c1ccc(O)cc1)c1ccc(O)cc1 | 7.89 µM (active) [middle of 4 runs] | inactive |
| Clc1cc(Cl)c2c(c1)N=C1CCCCCN1C2 | 78.1 µM (active) |  |
| O=c1ccc2ccccc2o1 |  | inactive |
| O=CCCCC=O |  | inactive |
| CCCCCCCCOC(=O)c1cc(O)c(O)c(O)c1 |  | inactive |
| CCCCCCCCN(C)CCCCCCCC |  | inactive |
| CC(C)(c1cc(Br)c(O)c(Br)c1)c1cc(Br)c(O)c(Br)c1 | 12.5 µM (active) and 13.9 µM (active) |  |
